Source: PubChem BioAssay (several laboratories)
Rows were chosen to be rich in hits. Some 1.8% of all compounds tested hit in one or more screens of this group.
PGE2 EP2 inh – human EP2 receptor antagonists, primary screen, TR-FRET cAMP, C6 glioma cells; Prostaglandin E2 receptor EP2 subtype (Homo sapiens), P43116; AID 1422, 2008; C6 glioma cells expressing human EP2; cells stimulated with saturating PGE2; inhibition, % at 25 µM; hit rate 0.52% among 260,000;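 active = percent inhibition above 40 after rounding to a whole number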;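 also: rat C6 glioma host cells with rolipram phosphodiesterase inhibitor present; the protocol text gives 20 µM as final concentration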
PERK inhibitor – block of dimerizer-induced PERK translation repression, primary screen, PERK inhibitor project, CHO PERK-DD cells, SEAP luminescence, HTS; Eukaryotic translation initiation factor 2-alpha kinase 3 (Homo sapiens), Q9NZJ5; CHO PERK-DD fusion, SEAP luminescence translation reporter; AID 1416, 2008; hit rate 0.17% among 220,000; inhibition, % at 5.6 µM;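 active = inhibition above the mean inhibition of all tested compounds plus 3 SD, set separately per screening campaign, cut at about 2.9% in these data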;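 also: PERK kinase domain activated by AP20187 dimerizer at 100 nM; 0% = DMSO with dimerizer and 100% = rapamycin at 8.4 µM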
eIF4E 4G PPI – eIF4E–eIF4G protein interaction inhibitors, primary screen, biochemical, uHTS, TR-FRET, eIF4GI fragment. hit rate 0.37% among 220,000. Eukaryotic translation initiation factor 4E (Mus musculus) + Eukaryotic translation …. inhibition, % at 21.7 µM. AID 782, 2007. TR-FRET eIF4E-eIF4GI(517-606) binding, 2 h;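 active = inhibition above about 30%, limit read from the data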;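 also: 0% = full FRET control wells and 100% = background wells lacking eIF4GI fragment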
EP2 modulator – EP2 receptor modulators, cAMP readout, primary screen, cell-based, HTRF cAMP, PGE2 stimulation. EP2-expressing cells, cAMP HTRF FRET, PGE2 co-stimulation. induction, % at 25 µM. hit rate 0.83% among 260,000. Prostaglandin E2 receptor EP2 subtype (Homo sapiens), P43116;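 active = compounds whose cAMP rise, as percent of the full-agonist control response, exceeds 60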;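 also: rat C6 glioma line stably carrying human EP2 under a CMV promoter; the protocol text gives 20 µM as final concentration; 100% = response of wells given 1 µM PGE2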
EP2 confirm – cAMP induction in EP2, EP4, beta2-AR and parental cells, confirmation, counter-screen for EP2 modulator project, cell-based, five parallel assays, C6 glioma, HEK293; hit rate 47% among 1,300; shares compounds with EP2 modulator; calls only at 20 µM (by protocol); cAMP HTRF induction; plus low (about EC15) PGE2 agonist;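 active = cAMP induction above 50% in the main assay while under 30% in all four parallel counter assays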;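 also: rat C6 glioma cells stably expressing human EP2 receptor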
* hit, by the source's call; i = inactive; . = not tested or not shown; + = active, no number.

SMILES	PGE2 EP2 inh	PERK inhibitor	eIF4E 4G PPI	EP2 modulator	EP2 confirm
CC(C)[C@H]1CN(Cc2ccco2)CCN1C(=O)Cn1ncc2ccccc2c1=O	.	.	.	-7.3	.
CCOC(=O)c1ccccc1NC1c2ccccc2C(=O)N1c1cc(C)ccn1 (centres undefined)	9.9	-0.2	-7.9	69.3*	+
CC(=O)O[C@@H]1CC2C(C)(C)CCC(=O)[C@]2(C)C2CC[C@@]3(C)[C@H](c4ccoc4)OC(=O)C4OC43[C@@]21C (some centres undefined)	11.5	.	.	2.0	.
Cc1ccc([N+](=O)[O-])cc1N=C(c1ccc([N+](=O)[O-])cc1)N1CCOCC1	4.9	1.2	1.8	15.8	.
O=C(CN1CCC(c2nc3ccccc3s2)CC1)Nc1ccccc1Br	16.6	.	.	-92.1	.
O=C(O)c1cc2c(s1)-c1ccccc1OC2	11.6	0.9	-2.0	85.6*	i
C=C(C)Cn1c(SCC)nc2ccccc2c1=O	14.7	-0.7	7.8	56.5	.
CCc1nc(SCC(=O)Nc2nc3c(s2)CCCC3)c2ccccc2n1	11.5	0.5	-1.1	86.6*	i
CCOC(=O)c1c(NC(=O)c2ccoc2C)sc(C(=O)N(C)C)c1C	13.2	-2.7	1.8	53.9	i
Cc1ccsc1-c1n[nH]c(=S)n1C1CCCCC1	6.0	1.0	-7.7	62.9*	i
CCCCOC(=O)Sc1nc2ccccc2o1	14.1	1.9	22.3	71.1*	i
C=CCn1c(SCc2c(C)noc2C)nc2ccccc2c1=O	3.4	-1.8	-16.2	70.6*	i
CN(C)CCCNC(=O)C1CCN(c2nc3ccccc3n2C)CC1	.	.	.	-22.8	.
Nc1ccn(C2O[C@H](CO)[C@@H](O)[C@H]2O)c(=O)n1 (some centres undefined)	15.0	.	.	22.5	.
CC(=O)Nc1sc2c(c1C(c1cccs1)N1CCOCC1)CCCC2 (centres undefined)	13.7	0.5	-3.2	51.3	i
Cc1ccc(C)n1-c1ccc(N(C)C)cc1	16.3	0.6	0.2	66.0*	i
CC(=O)c1ccc(Oc2cc(C)nc(NCc3ccccc3)n2)cc1	6.7	-0.3	1.0	14.9	.
CC(Sc1nc2ccccc2n1C)C(=O)NC(c1ccccc1)c1ccccc1 (centres undefined)	4.1	-1.1	-2.1	72.1*	+
CC(=O)N1c2ccccc2C(C)(c2ccccc2)CC1(C)C (centres undefined)	7.7	-0.7	-1.6	77.9*	+
COC(=O)c1c(NC(=O)Cc2cccs2)sc(C)c1C	5.7	-0.4	0.9	55.9	i
N[C@@H](CCC(=O)N[C@H](CSN=O)C(=O)NCC(=O)O)C(=O)O	16.8	.	.	10.4	.
CC(=O)Nc1sc2c(c1C(c1ccccn1)N1CCCC1)CCCC2 (centres undefined)	3.1	0.0	2.7	19.6	.
CCOC(=O)c1c(NC(=O)CSc2nnc(C)s2)sc2c1CCC(C)C2 (centres undefined)	7.5	0.5	-0.5	53.0	i
COc1ccc(C(c2nnnn2Cc2cccs2)N2CCN(c3ccccc3)CC2)c(OC)c1 (centres undefined)	1.6	.	.	9.3	.
CCCn1c(CN2CCc3c(nc(N4CCCC4)[nH]c3=O)C2)nc2ccccc21	.	.	.	-60.3	.
SMILES	PGE2 EP2 inh	PERK inhibitor	eIF4E 4G PPI	EP2 modulator	EP2 confirm
CCc1cc2cc(C)c(C)cc2nc1SCC(=O)N1CC(=O)Nc2ccccc21	11.6	.	.	39.0	.
COC(=O)C(C(=O)OC)c1ccccc1[N+](=O)[O-]	5.5	1.3	-8.2	6.9	.
COc1ccc(-c2noc(-c3ccccc3-c3ccccc3)n2)cc1OC	.	-0.7	3.3	77.2*	+
CCOP(=O)(OCC)c1nc(-c2ccc(Cl)cc2Cl)oc1N1CCCCC1	2.9	0.6	15.0	51.7	i
C(=N\N(Cc1ccccc1)c1ccccc1)/c1cccnc1	10.9	-0.1	-0.7	70.5*	+
CC(=O)Nc1ccc(N2C(C(C)=O)=NN(c3ccccc3)C2c2cccs2)cc1 (centres undefined)	4.7	0.3	-7.5	24.7	.
